The values below come from PubChem BioAssay.

A short description of experiment [1]: small molecules captured by biotinylated probe aFSTL3 – biochemical, small-molecule microarray, fluorescence 635/667, stem cell growth factor project, primary screen (AID 1064).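 Also: measures binding of the biotinylated anti-FSTL3 antibody to printed compounds.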 The note with it: higher = more signal.
Experiment [2] can be described thus: binders from COS7 lysate, DM2A8 probe, primary screen, torsin A project, cell lysate, small-molecule microarray, fluorescence 635/667 (AID 1065). The note with it: higher = more signal, COS7 lysate expressing mutant human TOR1A.
Experiment [3] can be described thus: small molecules captured by biotinylated probe aFGF2 – biochemical, small-molecule microarray, fluorescence 635/667, stem cell growth factor project, primary screen (AID 1067).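 Also: measures binding of biotinylated aFGF2 protein to printed compounds on slides; z-score merges feature fluorescence and signal-to-noise across triplicate slides.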 The note with it: higher = more signal.
Experiment [4] in a line: small molecules captured by biotinylated probe aFGF10 – biochemical, small-molecule microarray, fluorescence 635/667, stem cell growth factor project, primary screen (AID 1071).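 Also: score merges 667 nm spot intensity and signal to noise from triplicate slides.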 The note with it: higher = more signal.
The target in experiment [5] is Neurogenic locus notch homolog protein 2 (Homo sapiens) (UniProt Q04721). The experiment in a line: small molecules binding Notch2 protein – biochemical, small-molecule microarray, 635 nm fluorescence, stem cell growth factors, primary screen (AID 1073). The following applies: higher = more signal.
Chain of Neurogenic locus notch homolog protein 2 (Homo sapiens) (Q04721 whole entry, looked up, canonical isoform): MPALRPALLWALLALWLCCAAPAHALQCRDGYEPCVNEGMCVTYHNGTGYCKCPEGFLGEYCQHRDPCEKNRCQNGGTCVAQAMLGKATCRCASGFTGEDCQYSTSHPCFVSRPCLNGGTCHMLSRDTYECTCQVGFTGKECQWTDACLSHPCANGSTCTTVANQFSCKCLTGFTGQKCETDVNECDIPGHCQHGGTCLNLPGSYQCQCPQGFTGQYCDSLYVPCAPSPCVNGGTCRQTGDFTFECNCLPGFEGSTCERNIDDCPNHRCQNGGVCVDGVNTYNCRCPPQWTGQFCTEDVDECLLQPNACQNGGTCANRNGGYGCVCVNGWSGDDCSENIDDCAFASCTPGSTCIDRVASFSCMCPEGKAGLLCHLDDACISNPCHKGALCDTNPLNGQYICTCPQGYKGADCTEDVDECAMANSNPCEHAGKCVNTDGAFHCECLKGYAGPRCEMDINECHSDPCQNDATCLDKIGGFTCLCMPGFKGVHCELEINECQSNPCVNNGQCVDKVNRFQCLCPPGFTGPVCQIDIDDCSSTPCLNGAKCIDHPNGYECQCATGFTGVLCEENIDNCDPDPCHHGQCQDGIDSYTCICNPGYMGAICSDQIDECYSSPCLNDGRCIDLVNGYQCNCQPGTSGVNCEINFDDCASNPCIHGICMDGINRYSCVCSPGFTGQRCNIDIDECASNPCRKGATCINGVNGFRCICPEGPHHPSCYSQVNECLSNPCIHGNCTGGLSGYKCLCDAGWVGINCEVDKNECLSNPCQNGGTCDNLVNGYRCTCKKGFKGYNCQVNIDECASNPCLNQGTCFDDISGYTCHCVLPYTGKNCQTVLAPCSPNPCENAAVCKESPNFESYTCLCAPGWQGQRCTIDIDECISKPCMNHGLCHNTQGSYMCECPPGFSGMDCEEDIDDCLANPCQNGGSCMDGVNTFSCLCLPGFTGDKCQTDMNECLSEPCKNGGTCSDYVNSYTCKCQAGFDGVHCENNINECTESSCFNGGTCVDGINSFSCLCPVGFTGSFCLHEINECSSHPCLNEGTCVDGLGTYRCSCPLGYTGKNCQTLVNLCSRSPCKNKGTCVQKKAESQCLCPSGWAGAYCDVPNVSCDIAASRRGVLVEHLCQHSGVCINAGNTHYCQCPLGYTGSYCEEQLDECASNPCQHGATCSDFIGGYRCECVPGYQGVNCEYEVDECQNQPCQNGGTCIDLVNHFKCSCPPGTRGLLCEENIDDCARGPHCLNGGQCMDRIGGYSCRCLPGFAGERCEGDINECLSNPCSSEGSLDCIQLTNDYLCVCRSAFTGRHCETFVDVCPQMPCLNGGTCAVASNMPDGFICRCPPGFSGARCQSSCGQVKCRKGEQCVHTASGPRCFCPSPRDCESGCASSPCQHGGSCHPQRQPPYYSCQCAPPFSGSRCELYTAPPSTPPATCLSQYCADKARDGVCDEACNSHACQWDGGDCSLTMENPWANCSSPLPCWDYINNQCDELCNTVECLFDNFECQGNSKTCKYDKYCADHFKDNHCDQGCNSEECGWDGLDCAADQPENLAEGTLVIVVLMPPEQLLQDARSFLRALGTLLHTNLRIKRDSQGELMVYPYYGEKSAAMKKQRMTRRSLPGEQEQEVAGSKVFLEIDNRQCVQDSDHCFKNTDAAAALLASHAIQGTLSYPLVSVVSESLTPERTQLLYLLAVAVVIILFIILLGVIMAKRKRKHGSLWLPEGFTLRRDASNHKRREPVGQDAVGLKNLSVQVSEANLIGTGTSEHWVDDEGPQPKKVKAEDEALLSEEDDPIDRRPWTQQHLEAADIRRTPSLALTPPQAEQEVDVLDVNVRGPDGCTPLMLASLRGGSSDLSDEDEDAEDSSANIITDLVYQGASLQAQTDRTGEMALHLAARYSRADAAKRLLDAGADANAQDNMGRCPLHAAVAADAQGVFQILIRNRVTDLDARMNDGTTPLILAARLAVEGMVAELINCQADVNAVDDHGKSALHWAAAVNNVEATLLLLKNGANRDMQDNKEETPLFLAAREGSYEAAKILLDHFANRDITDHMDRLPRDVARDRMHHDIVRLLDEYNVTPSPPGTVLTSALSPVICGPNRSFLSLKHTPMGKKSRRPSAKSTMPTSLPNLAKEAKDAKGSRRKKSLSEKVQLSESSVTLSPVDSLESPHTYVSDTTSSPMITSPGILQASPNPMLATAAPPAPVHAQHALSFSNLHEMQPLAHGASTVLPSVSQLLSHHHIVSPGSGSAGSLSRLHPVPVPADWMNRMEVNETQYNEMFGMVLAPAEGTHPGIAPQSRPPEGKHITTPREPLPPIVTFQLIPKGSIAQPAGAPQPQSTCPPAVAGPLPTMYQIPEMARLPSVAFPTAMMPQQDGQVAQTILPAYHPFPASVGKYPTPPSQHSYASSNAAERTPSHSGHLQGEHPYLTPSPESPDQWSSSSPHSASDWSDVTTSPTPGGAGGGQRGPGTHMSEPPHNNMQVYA
Experiment [6] has as its target Pro-neuregulin-1, membrane-bound isoform (Homo sapiens) (UniProt Q02297). The experiment in a line: small molecules binding neuregulin-1 protein – biochemical, small-molecule microarray, fluorescence 635/667, psychiatric disease protein project, primary screen (AID 1075).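 Also: score combines 667 nm spot fluorescence with signal to noise.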 The following applies: NRG1 binding, 635 nm fluorescence, higher = more signal.
Experiment [7] deals with Neuregulin-1 EGF-like domain. Nature of the experiment: small molecules binding NRG1 EGF domain – biochemical, small-molecule microarray, 635 nm fluorescence, primary screen (AID 1081).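 Also: binding of the protein to compounds printed on small-molecule microarray slides.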 The note with it: higher = more signal.
Experiment [8] is described as follows: FRG1 expression reporter modulators in myotubes – cell-based, C2C12 myotubes, firefly/Renilla luciferase, luminescence, FRG1 inhibition for FSHD, primary screen (AID 1084). The note with it: FRG1 promoter luciferase, higher = more signal, called active from +8 up or from −8 down.
The nature of experiment [9]: small molecules captured by biotinylated probe aFST – biochemical, small-molecule microarray, fluorescence 635/667, stem cell growth factor project, primary screen (AID 1086).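 Also: score merges 667 nm fluorescence with signal-to-noise of each printed compound spot.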 The note with it: higher = more signal.
Experiment [10] is described as follows: binders of probe aHhip on microarray, primary screen, stem cell growth factor project, biochemical, small-molecule microarray, fluorescence 635/667 (AID 1087).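 Also: score merges spot fluorescence at 667nm with spot signal to noise ratio.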 The following applies: higher = more signal.
For experiment [11], the system named is PRMT1 (protein arginine N-methyltransferase 1). Nature of the experiment: small molecules binding arginine methyltransferase PRMT1 – biochemical, small-molecule microarray, 635 nm fluorescence, primary screen (AID 1088).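 Also: binding of Prmt1 protein to compounds spotted on small-molecule microarray slides.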 The following applies: higher = more signal.
Experiment [12] is described as follows: growth effects on S. cerevisiae YJM789 – YJM789 clinical isolate, OD600, 24 h, basal, primary screen (AID 1089).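 Also: growth of clinical yeast isolate S. cerevisiae YJM 789 seeded 1000 cells per well; test concentration not given here.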 The following applies: higher = more signal, called active from +8 up or from −8 down.
A short description of experiment [13]: S. pombe growth modifiers, basal conditions – strain 972, OD600, 24 h, no modulator, primary screen (AID 1090).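 Also: basal condition with compound alone and no growth modifier present; test concentration not given here.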 The following applies: S. pombe 972 growth, higher = more signal, called active from +8 up or from −8 down.
A short description of experiment [14]: budding yeast growth modifiers under rapamycin – strain BY4716, OD600, 96 h, primary screen (AID 1091). Also: test concentration not given here. The following applies: S. cerevisiae BY4716 + rapamycin, higher = more signal, called active from +8 up or from −8 down.
Experiment [15] addresses Torsin-1A-interacting protein 2 (Homo sapiens) (UniProt Q8NFQ8). Nature of the experiment: small molecules binding lysate-expressed LULL1 – cell lysate, human LULL1 lysate, 635/667 nm fluorescence, primary screen (AID 1092).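 Also: probe is lysate of COS7 cells overexpressing human LULL1; score merges per-feature 667 nm fluorescence with signal-to-noise.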 The note with it: small-molecule microarray, hLULL1 lysate binding, 635 nm fluorescence; higher = more signal.
A short description of experiment [16]: optical density change of DRC41 E. coli – strain DRC41, OD650, 24 h, E. coli filamentation project, primary screen (AID 1093).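 Also: MC1000 strain lacking acrAB efflux and sulA so SOS filamentation is blocked; test concentration not given here.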 The following applies: E. coli DRC41 growth, higher = more signal, called active from +8 up or from −8 down.
Experiment [17] can be described thus: probe aLefty2 binding to arrayed compounds – biochemical, biotinylated probe, 635/667 nm fluorescence, primary screen (AID 1094).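 Also: score merges spot fluorescence near 667 nm with spot signal-to-noise ratio.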 The note with it: small-molecule microarray, higher = more signal.
Experiment [18] concerns Noggin (protein binding on small-molecule microarray). Nature of the experiment: small molecules binding Noggin protein – biochemical, 635/667 nm fluorescence, primary screen (AID 1095).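 Also: score merges 667 nm feature fluorescence with signal to noise over triplicate slides.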 The note with it: 635 nm fluorescence, higher = more signal.
Experiment [19] concerns the target Neurogenic locus notch homolog protein 3 (Homo sapiens) (UniProt Q9UM47). The experiment in a line: small molecules binding NOTCH3 protein – biochemical, 635/667 nm fluorescence, primary screen (AID 1096). The following applies: small-molecule microarray, 635 nm fluorescence, higher = more signal.
Experiment [20] can be described thus: probe aEGFR binding to arrayed compounds – biochemical, biotinylated probe, 635/667 nm fluorescence, primary screen (AID 1097).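 Also: probe is a biotinylated anti-EGFR antibody binding compounds printed on slides; score combines fluorescence near 667 nm and signal to noise of each spot.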 The following applies: small-molecule microarray, higher = more signal.

The source made the active and inactive calls.

Chain of Pro-neuregulin-1, membrane-bound isoform (Homo sapiens) (Q02297 whole entry, looked up, the tested form may be a part, canonical isoform): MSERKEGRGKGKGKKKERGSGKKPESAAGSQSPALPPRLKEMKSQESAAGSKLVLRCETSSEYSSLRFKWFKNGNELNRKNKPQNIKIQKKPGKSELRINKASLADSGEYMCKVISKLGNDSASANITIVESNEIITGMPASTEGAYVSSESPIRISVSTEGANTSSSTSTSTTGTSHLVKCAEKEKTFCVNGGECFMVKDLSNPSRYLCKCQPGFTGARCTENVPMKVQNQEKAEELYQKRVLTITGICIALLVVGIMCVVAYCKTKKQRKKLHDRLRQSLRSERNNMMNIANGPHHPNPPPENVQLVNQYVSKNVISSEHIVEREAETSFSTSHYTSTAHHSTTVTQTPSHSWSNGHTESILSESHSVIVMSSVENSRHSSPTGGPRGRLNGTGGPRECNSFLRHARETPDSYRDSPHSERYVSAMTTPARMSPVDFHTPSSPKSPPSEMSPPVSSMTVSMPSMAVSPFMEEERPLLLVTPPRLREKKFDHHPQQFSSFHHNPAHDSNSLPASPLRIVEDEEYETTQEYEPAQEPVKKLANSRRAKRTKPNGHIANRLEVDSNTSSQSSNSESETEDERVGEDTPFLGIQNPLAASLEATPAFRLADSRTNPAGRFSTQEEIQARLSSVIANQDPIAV
Chain of Torsin-1A-interacting protein 2 (Homo sapiens) (Q8NFQ8 whole entry, looked up): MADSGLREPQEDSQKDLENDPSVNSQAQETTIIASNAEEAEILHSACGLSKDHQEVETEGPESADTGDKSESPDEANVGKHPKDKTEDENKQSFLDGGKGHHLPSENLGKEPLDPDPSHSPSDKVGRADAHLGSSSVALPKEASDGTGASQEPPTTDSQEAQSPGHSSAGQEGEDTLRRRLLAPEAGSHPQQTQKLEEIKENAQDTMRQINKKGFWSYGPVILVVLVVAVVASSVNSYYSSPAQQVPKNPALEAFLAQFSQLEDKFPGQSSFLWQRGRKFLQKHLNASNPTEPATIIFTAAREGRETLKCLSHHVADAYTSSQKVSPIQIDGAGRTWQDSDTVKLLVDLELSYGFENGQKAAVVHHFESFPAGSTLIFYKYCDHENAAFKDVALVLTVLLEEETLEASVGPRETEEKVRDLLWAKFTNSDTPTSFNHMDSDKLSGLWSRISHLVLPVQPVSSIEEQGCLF

For the compound `CN1C(=O)[C@]2(CCC(=O)OC(C)(C)C)N=C(c3ccc(OCCCO)cc3)O[C@@H]2c2ccccc21`, the composite z-score amounted to 0.229 in [1]; 0.326 in [2]; 0.0458 in [3]; 0.182 in [4]; 0.428 in [5]; 1.8 in experiment [6]. Further, the composite z-score was found to be 1.35 in experiment [7]; 0.898 in [9]; 0.21 in experiment [10]; 1.55 in experiment [11]; 3.06 in experiment [15]; 0.0079 in experiment [17]. Also, the composite z-score is 1.9 in [18], 1.13 in [19] and -0.04 in experiment [20]. For the same compound, the z-score in experiment [8] was 0.518 (inactive); in [12], 0.494 (inactive); in experiment [13], -0.243 (inactive); in experiment [14], 0.872 (inactive); in experiment [16], 0.95 (inactive).
Consider `O=C1O[C@@H](c2ccccc2)[C@@H](c2ccccc2)N2[C@@H](c3ccc(OCCO)cc3)[C@]3(C(=O)Nc4ccc(C#CCCO)cc43)[C@@H](C(=O)Nc3nc4ccccc4s3)[C@H]12`, for which the composite z-score in experiment [1] is 0.0758; in experiment [2], 0.482; in [3] it was -0.0316; in [4], 0.444; in experiment [5], 1.03; in experiment [6], 1.14. For the same compound, the composite z-score in experiment [7] was 1.07; in experiment [9], 1.27; in experiment [10] it was -0.0241; in [11], 1.5; in experiment [15] it was 3.06; in [17], -0.0826. Further, the composite z-score was 0.677 in experiment [18], 1.06 in experiment [19] and -0.0531 in experiment [20]. Besides, the z-score in experiment [8] is 0.28 (inactive); in [12], 1.32 (inactive); in experiment [13], 0.415 (inactive); in experiment [14] it was 1.72 (inactive); in experiment [16], 2.55 (inactive).
Regarding `COc1cccc(OC)c1C(=O)O[C@H]1[C@@H]2OC(=O)[C@H](Cc3cccc(Br)c3)C/C=C/C[C@@H](Cc3cccc(Br)c3)C(=O)O[C@H]2[C@@H](OC)O[C@@H]1CO`, the composite z-score is 0.0113 in [1]; 0.94 in experiment [2]; -0.0262 in experiment [3]; 0.205 in experiment [4]; 0.194 in experiment [5]; 1.28 in experiment [6]. Besides, the composite z-score in [7] is 0.945; in experiment [9], 0.401; in [10] it was 0.101; in experiment [11], 1.4; in [15], 1.08; in experiment [17], -0.0711. The composite z-score was 0.8 in experiment [18], 0.541 in experiment [19] and -0.0678 in experiment [20]. Also, the z-score in experiment [8] was -0.199 (inactive); in experiment [12], -0.372 (inactive); in experiment [13], -0.246 (inactive); in experiment [14], 0.231 (inactive); in experiment [16] it was -1.17 (inactive).
`COc1ccc(CCNC(=O)[C@@]2(Sc3ccc(C)cc3)CC(=O)N(C(C)C)[C@@H]2c2ccc(CO)cc2)cc1`: the composite z-score in experiment [1] is 1.09; in experiment [2], 0.53; in experiment [3] it was -0.129; in experiment [4], -0.0606; in [5], -1.35; in experiment [6] it was 0.871. Further, the composite z-score in experiment [7] was 0.401; in [9], -0.686; in experiment [10], 0.021; in experiment [11], 0.633; in experiment [15] it was 2.09; in [17] it was 0.0507. In addition, the composite z-score in [18] is -1.4; in experiment [19], -1.15; in experiment [20], -0.249. Also, the z-score is -0.921 (inactive) in [8]; 0.956 (inactive) in experiment [12]; 0.0503 (inactive) in [13]; 0.088 (inactive) in experiment [14]; -0.015 (inactive) in experiment [16].
As to `CC(C)CNC(=O)[C@@H]1c2ccccc2C(=O)N(Cc2ccccc2)[C@H]1c1ccc(CO)cc1`, the composite z-score in [1] was 1.12; in experiment [2] it was 0.886; in experiment [3], 0.0173; in experiment [4] it was -0.0403; in [5] it was -1.04; in experiment [6], 0.935. Moreover, the composite z-score in experiment [7] is 0.76; in experiment [9], -0.469; in [10], -0.118; in [11], 0.586; in experiment [15], 3.22; in experiment [17] it was -0.188. For the same compound, the composite z-score is -0.731 in [18], -0.677 in [19] and -0.189 in experiment [20]. The z-score in experiment [8] was -0.504 (inactive); in [12] it was -0.416 (inactive); in experiment [13], 0.138 (inactive); in [14] it was -0.895 (inactive); in [16] it was -0.73 (inactive).
